From PubChem BioAssay
Values without a mark were called inactive. For some assays here: Entries with a potency or affinity are not part of this list. Calls of active or inactive are those of the source. Unless noted, no rule for the calls is given here.

Key:
[1] = antimalarial activity against Dd2 strain (AID 2302;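 active = growth inhibition above 50% at the single 2 µM test dose, taken to imply half-maximal potency below 2 µM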;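 also: 0% = DMSO untreated growth and 100% = chloroquine plus artemisinin killed control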); settings: P. falciparum Dd2 in RBCs, LDH growth readout, 72 h; at 2 µM; active compounds read high
[2] = HepG2 cytotoxicity, primary screen, cytotoxicity control for P. falciparum antimalarial project, cell-based, ATP luminescence (AID 2303;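 active = inhibition above 50%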;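 also: 0% = DMSO wells and 100% = digitonin-killed cells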); settings: HepG2 viability, 24-48 h, at 10 µM, active compounds read high
[3] = biological target: L-lactate dehydrogenase (Plasmodium falciparum (isolate CDC / Honduras)) (UniProt Q27743); test: PfLDH activity inhibition – cell lysate, 3D7 strain, counter-screen for P. falciparum growth inhibition project (AID 2304);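 also: 0% = vehicle and 100% = reference inhibitor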; settings: P. falciparum 3D7 crude extract, LDH APAD/NBT absorbance; at 2 µM; active compounds read high
[4] = inhibition of 3D7 malaria parasite growth – strain 3D7 (AID 2306);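 also: 0% = DMSO wells and 100% = chloroquine plus artemisinin control wells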; settings: P. falciparum 3D7 erythrocytic growth, LDH absorbance, 72 h; at 2 µM; active compounds read high
[5] = biological target: Calcium-dependent protein kinase 1 (Plasmodium falciparum (isolate 3D7)) (UniProt P62344); test: PfCDPK1 kinase inhibitors, biochemical, TCAMS library (AID 1159585; cut-off not given, nearly all actives have IC50 up to about 0.98 µM;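 also: inhibitors leave more ATP so luminescence rises with inhibition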); settings: recombinant PfCDPK1, Kinase-Glo ATP depletion luminescence
[6] = biological target: Plasmodium falciparum protein kinase 6 (PK6, PF3D7_1337100) (UniProt Q8IDW1); test: PfPK6 kinase inhibitors, biochemical, TCAMS library (AID 1159586); settings: recombinant PfPK6, Kinase-Glo ATP depletion luminescence
[7] = biological target: Protein kinase 7 (PK7), Plasmodium falciparum 3D7 (PF3D7_0213400) (UniProt Q7YTF7); test: inhibition of Plasmodium PK7 catalytic activity – biochemical, TCAMS antimalarial set, Kinase-Glo luminescence (AID 1159587); settings: recombinant PfPK7, Kinase-Glo ATP depletion luminescence
[8] = biological target: Calcium-dependent protein kinase 4 (Plasmodium falciparum (isolate 3D7)) (UniProt Q8IBS5); test: PfCDPK4 kinase inhibitors, biochemical, TCAMS library (AID 1159588; cut-off not given, nearly all actives have IC50 up to about 0.91 µM); settings: recombinant PfCDPK4, Kinase-Glo ATP depletion luminescence
Sequence of Calcium-dependent protein kinase 4 (Plasmodium falciparum (isolate 3D7)) (Q8IBS5 whole entry, looked up): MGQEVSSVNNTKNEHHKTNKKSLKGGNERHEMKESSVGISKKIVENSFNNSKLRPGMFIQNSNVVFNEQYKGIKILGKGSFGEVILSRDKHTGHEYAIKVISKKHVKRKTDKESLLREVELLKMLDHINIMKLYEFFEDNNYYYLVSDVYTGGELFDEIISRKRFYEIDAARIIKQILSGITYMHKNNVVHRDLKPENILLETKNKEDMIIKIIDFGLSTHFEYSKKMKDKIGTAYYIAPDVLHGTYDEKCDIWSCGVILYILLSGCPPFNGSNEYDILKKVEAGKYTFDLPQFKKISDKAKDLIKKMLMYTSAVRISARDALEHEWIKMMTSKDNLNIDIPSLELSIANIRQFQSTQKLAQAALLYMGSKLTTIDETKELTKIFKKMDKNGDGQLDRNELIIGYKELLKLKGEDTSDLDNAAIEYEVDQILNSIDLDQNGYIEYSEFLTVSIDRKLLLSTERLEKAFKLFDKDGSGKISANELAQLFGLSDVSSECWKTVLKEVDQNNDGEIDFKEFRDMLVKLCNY

Sequence of L-lactate dehydrogenase (Plasmodium falciparum (isolate CDC / Honduras)) (Q27743 whole entry, looked up): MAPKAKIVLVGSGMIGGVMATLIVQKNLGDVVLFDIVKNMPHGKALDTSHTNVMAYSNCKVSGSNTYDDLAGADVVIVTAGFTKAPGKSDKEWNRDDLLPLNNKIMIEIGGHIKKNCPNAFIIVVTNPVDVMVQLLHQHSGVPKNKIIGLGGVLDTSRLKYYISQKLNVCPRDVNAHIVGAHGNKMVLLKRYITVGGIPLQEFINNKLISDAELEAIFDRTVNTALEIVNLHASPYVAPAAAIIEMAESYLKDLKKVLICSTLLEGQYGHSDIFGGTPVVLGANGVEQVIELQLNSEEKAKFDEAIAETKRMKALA
Sequence of Plasmodium falciparum protein kinase 6 (PK6, PF3D7_1337100) (Q8IDW1 1-305): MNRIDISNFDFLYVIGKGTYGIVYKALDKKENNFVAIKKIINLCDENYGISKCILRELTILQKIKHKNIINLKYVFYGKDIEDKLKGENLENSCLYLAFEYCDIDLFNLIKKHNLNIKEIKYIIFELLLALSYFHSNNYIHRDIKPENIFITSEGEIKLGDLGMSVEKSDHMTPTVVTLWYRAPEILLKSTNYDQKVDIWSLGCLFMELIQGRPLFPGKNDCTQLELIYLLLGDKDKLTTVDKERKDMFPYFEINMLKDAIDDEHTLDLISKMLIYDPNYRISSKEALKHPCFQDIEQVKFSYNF
Sequence of Protein kinase 7 (PK7), Plasmodium falciparum 3D7 (PF3D7_0213400) (Q7YTF7 1-343): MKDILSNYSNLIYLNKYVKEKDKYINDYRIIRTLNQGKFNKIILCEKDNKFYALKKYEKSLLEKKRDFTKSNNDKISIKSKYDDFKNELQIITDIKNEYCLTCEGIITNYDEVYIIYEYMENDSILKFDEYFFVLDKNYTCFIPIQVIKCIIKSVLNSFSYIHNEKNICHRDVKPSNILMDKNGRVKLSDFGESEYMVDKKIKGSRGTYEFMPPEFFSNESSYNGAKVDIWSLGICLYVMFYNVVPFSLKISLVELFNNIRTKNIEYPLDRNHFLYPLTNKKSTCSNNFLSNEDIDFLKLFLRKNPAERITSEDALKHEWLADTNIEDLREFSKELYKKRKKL
Sequence of Calcium-dependent protein kinase 1 (Plasmodium falciparum (isolate 3D7)) (P62344 whole entry, looked up): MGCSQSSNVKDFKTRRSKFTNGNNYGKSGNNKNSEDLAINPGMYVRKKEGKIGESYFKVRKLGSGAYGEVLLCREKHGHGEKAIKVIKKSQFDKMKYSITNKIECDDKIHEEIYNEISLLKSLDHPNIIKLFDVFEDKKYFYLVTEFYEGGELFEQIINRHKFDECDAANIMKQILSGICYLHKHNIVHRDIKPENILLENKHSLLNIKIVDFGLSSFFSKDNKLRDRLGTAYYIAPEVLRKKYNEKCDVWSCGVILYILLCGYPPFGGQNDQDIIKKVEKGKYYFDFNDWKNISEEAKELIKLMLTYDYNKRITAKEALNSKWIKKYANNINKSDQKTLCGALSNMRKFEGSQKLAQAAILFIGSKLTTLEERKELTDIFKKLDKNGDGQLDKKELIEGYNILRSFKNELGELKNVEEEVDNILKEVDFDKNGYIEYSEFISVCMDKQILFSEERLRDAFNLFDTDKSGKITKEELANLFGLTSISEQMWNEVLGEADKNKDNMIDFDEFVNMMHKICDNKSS

Compound | growth inhibition [1] | inhibition [2] | inhibition [3] [%] | growth inhibition [4] | outcome [5] | outcome [6] | outcome [7] | outcome [8]
O=C(N[C@@H](Cc1ccccc1)[C@H](O)CNCCC(F)(F)F)c1cccc(OCC2CC2)c1 | 95% (active) | 0% | -1 | 98% (active) | inactive | inactive | inactive | inactive
Cn1cncc1C(=O)Nc1cccc(-c2ccc(-c3nc4ccccc4[nH]3)s2)c1 | 25% | -3% | -3 | 102% (active) | inactive | inactive | inactive | inactive
COc1cc(Cc2cnc(N)nc2N)cc(OCCCN2C(=O)c3ccccc3C2=O)c1OC | -3% | -1% | 1 | 96% (active) | inactive | inactive | inactive | inactive
CCNc1cc(C)nc(Nc2ccc(F)cc2)n1 | 57% (active) | 1% | -7 | 101% (active) | inactive | inactive | inactive | inactive
COc1ccc(-c2ncnc(C(F)(F)F)c2-c2ccc(Cl)cc2)c(O)c1 | 22% | 1% | -4 | 100% (active) | inactive | inactive | inactive | inactive
COc1cccc(C2=CC(c3ccccc3)n3ncc(C(=O)Nc4ccc(Cl)cc4)c3N2)c1 (stereo not given) | 28% | 7% | -1 | 88% (active) | inactive | inactive | inactive | inactive
O=C(Nc1ccc(S(=O)(=O)N2CCCCC2)cc1)c1cc(-c2cc(Cl)ccc2O)n[nH]1 | 87% (active) | 36% | 0 | 97% (active) | inactive | inactive | inactive | inactive
O=C(CCc1nc2c(cnn2-c2ccccc2)c(=O)[nH]1)NC1CCSc2ccccc21 (stereo not given) | 52% (active) | 10% | -2 | 95% (active) | inactive | inactive | inactive | inactive
CN(CCN1CCC(c2c[nH]c3ccccc23)CC1)C(=O)OCCCCCNC(=O)/C=C/c1ccc(Cl)c(Cl)c1 | 44% | 39% | -4 | 95% (active) | inactive | inactive | inactive | inactive
Cc1cccc2[nH]c(-c3cccc(-c4ccc(NC(=O)C(C)C(=O)NC(C)C)cc4)c3)nc12 (stereo not given) | 26% | 13% | -3 | 85% (active) | inactive | inactive | inactive | inactive
COc1ccccc1NC(=O)Nc1cccc(-c2ccc(-c3nc4ccc(C(F)(F)F)cc4[nH]3)cc2)c1 | 76% (active) | 28% | 5 | 100% (active) | inactive | inactive | inactive | inactive
Cc1cc(N[C@@H](CC(C)C)C(=O)NC2CCCC2)nc(NCCc2ccc(F)cc2)n1 | 47% | 15% | -2 | 100% (active) | inactive | inactive | inactive | inactive
COc1nc(NCC(C)C)nc(Oc2ccc(=O)n(Cc3ccccc3)n2)n1 | 93% (active) | 1% | 5 | 97% (active) | inactive | inactive | inactive | inactive
O=C(Nc1ccc(Cn2ncc(N3CCCNCC3)c(Cl)c2=O)cc1)Nc1ccc(F)cc1[N+](=O)[O-] | -3% | 11% | -4 | 90% (active) | inactive | inactive | inactive | inactive
O=C(Nc1ccc(OC2CCN(Cc3ccc(F)cc3)CC2)c(Cl)c1)c1cccs1 | 96% (active) | 7% | -1 | 95% (active) | inactive | inactive | inactive | inactive
Cc1ccc2c(c1)NC[C@@]21CCN(C[C@@H](O)C2CCN(c3ccnc(Cl)c3)CC2)C[C@@H]1C | 69% (active) | 46% | -5 | 87% (active) | inactive | inactive | inactive | inactive
FC(F)(F)c1ccc(/C=C/c2cncnc2Nc2ccc3nc(Cc4ccccc4)[nH]c3c2)cc1 | 101% (active) | 21% | 1 | 100% (active) | inactive | inactive | inactive | inactive
CN(C)CCOc1cc(NC(=O)/C=C/c2cccc3ccccc23)ccc1I | 7% | 55% (active) | 0 | 98% (active) | inactive | inactive | inactive | inactive
N=C(N)c1ccc(C=CC(=O)NCC(O)CNC(=O)C=Cc2ccc(C(=N)N)cc2)cc1 (stereo not given) | 80% (active) | -14% | -1 | 90% (active) | inactive | inactive | inactive | inactive
CC(CN1CCN(C)CC1)C(=O)Nc1ccc(-c2ccc(-c3nc4ccc(F)cc4[nH]3)cc2)cc1 (stereo not given) | 87% (active) | 19% | -5 | 101% (active) | inactive | inactive | inactive | inactive

Compound | growth inhibition [1] | inhibition [2] | inhibition [3] [%] | growth inhibition [4] | outcome [5] | outcome [6] | outcome [7] | outcome [8]
COc1cc2c(cc1N(C(C)C)S(=O)(=O)c1sc3ccc(Cl)cc3c1C)CCNCC2 | 70% (active) | 98% (active) | -3 | 91% (active) | inactive | inactive | inactive | inactive
COc1ccc(CCNCC(O)c2cccc(Br)c2)c(Cl)c1OC (stereo not given) | 70% (active) | 18% | 0 | 87% (active) | inactive | inactive | inactive | inactive
Cc1cc(CN2CC[C@H](NC(=O)c3ccc(Cl)c(Cl)c3)C2)ccc1OC1CCN(C)C1 (stereo not given in full) | 24% | 71% (active) | -3 | 101% (active) | inactive | inactive | inactive | inactive
O=C(Nc1ccc(Cl)c(Cl)c1)Nc1ccc(F)c([N+](=O)[O-])c1 | 96% (active) | 49% | -3 | 101% (active) | inactive | inactive | inactive | inactive
Cc1cc(-c2ccc3c(c2)CCN(CCC2CCC(NC(=O)/C=C/c4cccc(F)c4)CC2)CC3)on1 (stereo not given) | 19% | 23% | -10 | 95% (active) | inactive | inactive | inactive | inactive
CC1(C)N=C(N)N=C(N)N1OCCOc1cccc(C(F)(F)F)c1 | 97% (active) | 67% (active) | -2 | 93% (active) | inactive | inactive | inactive | inactive
O=C(Nc1ccc(C(F)(F)F)cc1)c1ccc(S(=O)(=O)NC2CCN(CC3CCCCC3)CC2)cc1 | 20% | 30% | 1 | 101% (active) | inactive | inactive | inactive | inactive
O=C(/C=C/c1ccc(Cl)c(Cl)c1)NCCCCCN1CCC(NC(=S)Nc2ccc(F)cc2F)CC1 | 18% | 20% | 1 | 100% (active) | inactive | inactive | inactive | inactive
COc1cc(NC(=O)N2CCOC(CCN3CCC(c4ccccc4)CC3)(c3ccc(Cl)c(Cl)c3)C2)cc(OC)c1 (stereo not given) | 73% (active) | 12% | 0 | 93% (active) | inactive | inactive | inactive | inactive
O=C(Nc1ccc(Cl)cc1)c1cc(Cl)ccc1NC(=O)C1(c2ccc(Cl)cc2)CCCC1 | 29% | 13% | -4 | 85% (active) | inactive | inactive | inactive | inactive
CCCCC(=O)N(CCOC)Cc1ccc(-c2ccc(CNCCC)cn2)cc1 | 68% (active) | 30% | -3 | 99% (active) | inactive | inactive | inactive | inactive
Cc1c(-c2ccccc2)ccc2[nH]cc(CC#N)c12 | 85% (active) | 2% | -2 | 95% (active) | inactive | inactive | inactive | inactive
Cc1cc(Nc2nc(NCc3cccnc3)nc3ccccc23)n[nH]1 | 33% | 11% | 1 | 101% (active) | inactive | inactive | inactive | inactive
CC(=O)Nc1ccc(C(=O)NC2CCN(c3ccnc4cc(Cl)ccc34)C2)cc1 (stereo not given) | 100% (active) | 1% | -1 | 101% (active) | inactive | inactive | inactive | inactive
CC[C@H](N=C(Nc1ccc(C#N)cc1O)Nc1cccc(Cl)c1Cl)c1ccccc1 | 71% (active) | -2% | -1 | 91% (active) | inactive | inactive | inactive | inactive
O=C(Nc1cccc(-c2ccc(-c3nc4ccc(C(F)(F)F)cc4[nH]3)s2)c1)c1cnc[nH]1 | 36% | 55% (active) | -3 | 89% (active) | inactive | inactive | inactive | inactive
CCN(CC)C(=NC(N)=NCCCCCCN=C(N)N=C(Nc1ccc(Cl)cc1)N(CC)CC)Nc1ccc(Cl)cc1 | 96% (active) | 1% | 8 | 97% (active) | inactive | inactive | inactive | inactive
Cc1cc(N[C@@H](CC(C)C)C(=O)NCc2cccs2)nc(NCCc2cccs2)n1 | 13% | -3% | -4 | 92% (active) | inactive | inactive | inactive | inactive
COc1ccc(-c2cc(NCc3ccc(-n4ccnc4)cc3)nc(Nc3ccccc3)n2)cc1 | 79% (active) | 8% | 0 | 101% (active) | inactive | inactive | inactive | inactive
COc1cc(C(=O)NC2CCN(Cc3ccccc3)CC2)ccc1-c1nc2cc(Cl)c(C)cc2[nH]1 | 97% (active) | -3% | 0 | 99% (active) | inactive | inactive | inactive | inactive
